From the supplement of paper PMC10849652 come the findings set out here.

Of roughly 7,900 targets only a part is listed; those with a hit were picked by preference. About 0.6% of all pairs of compound and target were hits.

Chain of UniProt Q9Y383 (Q9Y383 whole entry, looked up): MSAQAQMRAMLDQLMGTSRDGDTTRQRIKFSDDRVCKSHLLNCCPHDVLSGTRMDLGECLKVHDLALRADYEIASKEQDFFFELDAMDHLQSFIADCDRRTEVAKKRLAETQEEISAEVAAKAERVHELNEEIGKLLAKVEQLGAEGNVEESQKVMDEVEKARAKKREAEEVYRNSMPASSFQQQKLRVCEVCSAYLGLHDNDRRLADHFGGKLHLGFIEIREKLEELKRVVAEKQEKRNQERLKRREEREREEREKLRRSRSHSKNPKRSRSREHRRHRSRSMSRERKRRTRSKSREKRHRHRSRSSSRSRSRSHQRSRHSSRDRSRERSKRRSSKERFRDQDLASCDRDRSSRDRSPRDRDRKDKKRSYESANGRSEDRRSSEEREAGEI
Chain of UniProt Q9P244 (Q9P244 whole entry, looked up): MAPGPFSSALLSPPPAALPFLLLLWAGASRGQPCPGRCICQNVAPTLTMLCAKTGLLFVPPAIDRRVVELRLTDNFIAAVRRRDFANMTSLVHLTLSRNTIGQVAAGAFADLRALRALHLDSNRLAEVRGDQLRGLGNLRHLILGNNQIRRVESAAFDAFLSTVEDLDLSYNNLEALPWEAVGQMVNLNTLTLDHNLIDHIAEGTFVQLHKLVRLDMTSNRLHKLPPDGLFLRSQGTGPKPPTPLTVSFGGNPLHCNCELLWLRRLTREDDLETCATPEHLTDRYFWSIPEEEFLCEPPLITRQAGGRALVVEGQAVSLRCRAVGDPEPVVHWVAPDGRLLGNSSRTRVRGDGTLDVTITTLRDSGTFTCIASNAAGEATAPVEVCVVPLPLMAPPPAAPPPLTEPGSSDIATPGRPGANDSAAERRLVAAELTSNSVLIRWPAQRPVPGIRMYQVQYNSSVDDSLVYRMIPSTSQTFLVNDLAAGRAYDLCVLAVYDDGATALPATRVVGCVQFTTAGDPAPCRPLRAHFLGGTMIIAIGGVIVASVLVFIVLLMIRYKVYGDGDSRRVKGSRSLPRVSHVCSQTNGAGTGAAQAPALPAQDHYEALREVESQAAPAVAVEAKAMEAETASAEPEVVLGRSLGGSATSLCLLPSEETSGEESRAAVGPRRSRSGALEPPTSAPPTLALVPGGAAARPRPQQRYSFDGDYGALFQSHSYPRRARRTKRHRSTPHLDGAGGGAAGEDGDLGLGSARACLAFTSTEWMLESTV
Chain of UniProt P53778 (P53778 whole entry, looked up): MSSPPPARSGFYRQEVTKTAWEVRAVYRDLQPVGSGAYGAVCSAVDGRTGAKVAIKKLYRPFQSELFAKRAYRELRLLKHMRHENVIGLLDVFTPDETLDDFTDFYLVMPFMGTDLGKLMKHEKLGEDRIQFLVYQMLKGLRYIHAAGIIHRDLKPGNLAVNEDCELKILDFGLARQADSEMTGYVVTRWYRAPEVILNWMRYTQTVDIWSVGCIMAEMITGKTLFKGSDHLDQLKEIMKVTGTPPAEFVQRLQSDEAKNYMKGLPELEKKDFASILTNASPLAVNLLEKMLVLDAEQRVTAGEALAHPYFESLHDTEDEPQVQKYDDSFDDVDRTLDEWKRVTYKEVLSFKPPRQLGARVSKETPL
Chain of UniProt P11717 (P11717 whole entry, looked up): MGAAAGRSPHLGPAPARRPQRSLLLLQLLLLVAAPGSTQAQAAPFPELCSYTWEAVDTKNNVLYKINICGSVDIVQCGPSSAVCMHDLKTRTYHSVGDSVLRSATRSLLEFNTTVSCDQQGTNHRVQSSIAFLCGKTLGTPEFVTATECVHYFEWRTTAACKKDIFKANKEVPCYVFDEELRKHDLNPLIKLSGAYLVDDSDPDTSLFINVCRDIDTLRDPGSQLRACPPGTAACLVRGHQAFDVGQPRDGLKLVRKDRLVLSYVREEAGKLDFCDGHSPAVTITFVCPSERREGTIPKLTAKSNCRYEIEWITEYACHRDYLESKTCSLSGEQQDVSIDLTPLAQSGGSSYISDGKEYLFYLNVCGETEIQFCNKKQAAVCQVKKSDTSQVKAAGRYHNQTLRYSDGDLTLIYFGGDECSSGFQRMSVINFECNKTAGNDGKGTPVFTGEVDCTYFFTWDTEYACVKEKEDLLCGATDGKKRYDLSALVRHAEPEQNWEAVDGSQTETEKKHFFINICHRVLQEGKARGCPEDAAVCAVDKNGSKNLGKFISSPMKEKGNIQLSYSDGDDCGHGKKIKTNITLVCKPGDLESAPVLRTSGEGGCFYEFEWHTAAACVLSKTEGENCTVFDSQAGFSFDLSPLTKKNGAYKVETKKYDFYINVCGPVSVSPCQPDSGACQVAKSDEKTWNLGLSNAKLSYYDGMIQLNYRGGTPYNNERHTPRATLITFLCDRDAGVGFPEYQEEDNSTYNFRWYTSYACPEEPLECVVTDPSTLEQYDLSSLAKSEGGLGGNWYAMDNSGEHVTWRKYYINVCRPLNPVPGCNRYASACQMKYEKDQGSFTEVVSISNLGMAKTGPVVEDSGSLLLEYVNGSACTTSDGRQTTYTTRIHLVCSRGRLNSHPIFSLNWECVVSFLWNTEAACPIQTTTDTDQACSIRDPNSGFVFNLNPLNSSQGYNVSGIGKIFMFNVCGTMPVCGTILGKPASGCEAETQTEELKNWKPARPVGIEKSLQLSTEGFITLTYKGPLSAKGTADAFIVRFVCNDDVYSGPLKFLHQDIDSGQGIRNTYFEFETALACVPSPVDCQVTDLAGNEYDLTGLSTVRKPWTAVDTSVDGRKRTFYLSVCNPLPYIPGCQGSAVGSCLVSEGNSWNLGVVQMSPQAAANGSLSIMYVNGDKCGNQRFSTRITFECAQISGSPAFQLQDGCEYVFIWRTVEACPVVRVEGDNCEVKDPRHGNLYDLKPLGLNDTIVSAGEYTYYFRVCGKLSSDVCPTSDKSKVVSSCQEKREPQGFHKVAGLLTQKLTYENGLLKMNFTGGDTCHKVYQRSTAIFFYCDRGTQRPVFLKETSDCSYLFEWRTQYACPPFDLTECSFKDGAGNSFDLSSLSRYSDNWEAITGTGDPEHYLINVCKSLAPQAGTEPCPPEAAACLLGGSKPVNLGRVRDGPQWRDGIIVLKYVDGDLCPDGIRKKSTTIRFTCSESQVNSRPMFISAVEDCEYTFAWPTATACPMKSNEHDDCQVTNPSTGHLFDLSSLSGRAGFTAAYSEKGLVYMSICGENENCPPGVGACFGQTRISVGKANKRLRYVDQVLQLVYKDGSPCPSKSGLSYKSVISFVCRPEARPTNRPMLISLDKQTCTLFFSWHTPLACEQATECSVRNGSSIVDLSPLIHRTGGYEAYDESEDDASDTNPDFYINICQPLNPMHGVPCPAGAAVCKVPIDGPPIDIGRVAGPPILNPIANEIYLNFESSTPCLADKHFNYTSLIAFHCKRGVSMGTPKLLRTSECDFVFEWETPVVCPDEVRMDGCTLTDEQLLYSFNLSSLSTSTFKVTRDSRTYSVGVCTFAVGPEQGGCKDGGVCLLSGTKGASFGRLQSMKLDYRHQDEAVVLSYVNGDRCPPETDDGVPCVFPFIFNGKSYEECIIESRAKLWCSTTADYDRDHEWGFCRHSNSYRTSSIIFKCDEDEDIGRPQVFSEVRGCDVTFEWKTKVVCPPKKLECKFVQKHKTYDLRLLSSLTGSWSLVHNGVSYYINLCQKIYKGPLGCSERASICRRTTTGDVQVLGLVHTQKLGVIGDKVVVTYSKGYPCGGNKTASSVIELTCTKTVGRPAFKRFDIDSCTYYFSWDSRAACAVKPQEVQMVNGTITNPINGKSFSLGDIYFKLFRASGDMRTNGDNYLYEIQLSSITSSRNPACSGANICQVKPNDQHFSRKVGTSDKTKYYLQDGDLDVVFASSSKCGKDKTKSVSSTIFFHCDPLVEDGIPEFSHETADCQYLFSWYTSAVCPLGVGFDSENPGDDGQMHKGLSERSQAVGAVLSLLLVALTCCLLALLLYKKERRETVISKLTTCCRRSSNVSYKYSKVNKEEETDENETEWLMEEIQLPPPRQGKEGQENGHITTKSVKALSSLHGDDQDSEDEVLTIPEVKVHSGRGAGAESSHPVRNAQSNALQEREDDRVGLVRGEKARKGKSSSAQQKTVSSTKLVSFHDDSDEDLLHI
Chain of UniProt Q14653 (Q14653 whole entry, looked up): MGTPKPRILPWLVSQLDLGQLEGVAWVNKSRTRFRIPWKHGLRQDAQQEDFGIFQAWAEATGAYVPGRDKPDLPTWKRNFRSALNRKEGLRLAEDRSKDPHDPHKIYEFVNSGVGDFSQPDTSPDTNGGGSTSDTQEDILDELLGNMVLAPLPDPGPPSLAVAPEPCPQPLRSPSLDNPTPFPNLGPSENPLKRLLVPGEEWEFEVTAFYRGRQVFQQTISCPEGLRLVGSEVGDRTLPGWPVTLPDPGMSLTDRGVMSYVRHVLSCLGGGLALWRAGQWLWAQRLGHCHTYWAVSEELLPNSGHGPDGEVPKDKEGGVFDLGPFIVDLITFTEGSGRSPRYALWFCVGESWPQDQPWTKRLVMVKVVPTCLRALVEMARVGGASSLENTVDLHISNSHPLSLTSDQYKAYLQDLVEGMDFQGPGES
Chain of UniProt P52294 (P52294 whole entry, looked up): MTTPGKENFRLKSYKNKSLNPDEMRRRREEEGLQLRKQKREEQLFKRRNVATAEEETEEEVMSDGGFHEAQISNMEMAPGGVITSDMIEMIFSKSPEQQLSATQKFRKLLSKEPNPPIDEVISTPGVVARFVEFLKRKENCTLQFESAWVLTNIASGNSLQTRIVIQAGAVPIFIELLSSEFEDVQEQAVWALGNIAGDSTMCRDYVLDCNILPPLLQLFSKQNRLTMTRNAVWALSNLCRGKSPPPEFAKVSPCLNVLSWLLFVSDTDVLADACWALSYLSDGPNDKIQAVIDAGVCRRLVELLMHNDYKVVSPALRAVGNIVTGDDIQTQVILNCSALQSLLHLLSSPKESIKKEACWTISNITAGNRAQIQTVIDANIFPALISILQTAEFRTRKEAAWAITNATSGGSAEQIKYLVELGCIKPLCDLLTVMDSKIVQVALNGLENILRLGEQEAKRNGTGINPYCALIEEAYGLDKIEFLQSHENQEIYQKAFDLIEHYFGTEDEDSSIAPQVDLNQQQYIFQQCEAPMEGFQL

Compound in the assay: c1cn2cc(-c3ccc4cn[nH]c4c3)nc(Nc3ccc(N4CCOCC4)cc3)c2n1 [entospletinib]
Briefly: log2 fold change, soluble protein after heating vs DMSO (PISA); higher = thermal stabilisation; K562 cells, 10 uM, 30 min; active = over 0.2 and 3.5 SD of the protein, either way, in both replicates (recomputed). In outline:
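Soluble protein was quantified by TMTpro 16plex LC-MS/MS after channel sums were equalised. It was obtained as the supernatant after 21,000xg for 90 min from pooled aliquots of K562 cells (2×10^6 cells/mL, 10 μM compound, 30 min) heated for 3 min across 48°C-58°C and extracted in PBS with 0.5% NP-40 at 4°C. Thermal stability values are relative to control samples and come from duplicates. They are given as log2 fold changes.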
As for ING5 (UniProt Q8WYH8), the log2 fold change was -0.058 (inactive).
Then KLHDC4 (UniProt Q8TBB5), with 0.065 (inactive); and IGF2R (UniProt P11717), with -0.004 (inactive); and KHDRBS1 (UniProt Q07666), with 0.189 (inactive).
The result for LRFN1 (UniProt Q9P244) reads -0.031 (inactive).
The result for MAPK12 (UniProt P53778) reads 0.02 (inactive).
MCUR1 (UniProt Q96AQ8): the log2 fold change was 0.018 (inactive).
Then MFSD11 (UniProt O43934), with 0.109 (inactive).
Regarding LPGAT1 (UniProt Q92604), the log2 fold change is -0.069 (inactive).
Then KIF1B isoform 4 (UniProt O60333), with -0.013 (inactive).
Take LARP7 isoform 3 (UniProt Q4G0J3): the log2 fold change is 0.006 (inactive).
For IMMT isoform 4 (UniProt Q16891), the log2 fold change is -0.011 (inactive).
Regarding KPNA1 (UniProt P52294), the log2 fold change is 0.022 (inactive).
Then METTL18 (UniProt O95568), with 0.072 (inactive).
Then LUC7L3 (UniProt O95232), with -0.005 (inactive).
Then LIMA1 isoform 4 (UniProt Q9UHB6), with -0.119 (inactive); and MFN1 (UniProt Q8IWA4), with -0.028 (inactive); and MDN1 (UniProt Q9NU22), with -0.123 (inactive).
Turning to KIF21A isoform 4 (UniProt Q7Z4S6), the log2 fold change is 0.018 (inactive).
The result for IRF3 (UniProt Q14653) reads -0.022 (inactive); that for IWS1 (UniProt Q96ST2), 0.159 (inactive).
On to LUC7L2 (UniProt Q9Y383), for which the log2 fold change is 0 (inactive).
Then ILRUN (UniProt Q9H6K1), with -0.004 (inactive).
